# Results: PubChem BioAssay
# Biological target: Calmodulin-1 (Homo sapiens) (UniProt P0DP23)
# Test: small molecules binding calmodulin-1 with EGTA – biochemical, small-molecule microarray, Cy5-labelled CALM1, profiling panel (AID 1111);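 note: labelled calmodulin applied in Tris saline Tween buffer holding calcium plus EGTA and DTT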
# Settings: Cy5-CALM1 binding fluorescence, higher = more signal
row,Compound,composite z-score
1,O=C1O[C@H](c2ccccc2)[C@H](c2ccccc2)N2[C@H]1[C@@H](C(=O)NC[C@H](O)c1ccccc1)[C@]1(C(=O)Nc3ccccc31)[C@H]2c1ccccc1OCCO,1.31
2,[N-]=[N+]=NCc1ccccc1[C@H]1OC(c2ccc(OCCCO)cc2)=N[C@@]1(Cc1ccccc1N=[N+]=[N-])C(=O)N1CCCCC1,1
3,O=[N+]([O-])c1ccc(C[n+]2ccc(-c3ccc(CO)cc3)cc2)o1,-0.165
4,O=C1OCC=C[C@H]2OC34C=CCN(CCN5CCOCC5)C(=O)[C@H]3N(CCCCCO)C(=O)[C@@H]4[C@@H]12 (some centres undefined),-0.234
5,Cc1ccccc1C(O)C1C=CC2C(=O)N(C)C(=O)C2N1Nc1ccc([N+](=O)[O-])cc1[N+](=O)[O-] (centres undefined),1.43
6,O=C1NC(=O)C2C1C=CC(C(O)CCc1ccccc1)N2Nc1ccccn1 (centres undefined),0.901
7,O=C(O)[C@@]1(Cc2ccccc2)COC(c2ccc(OCCCO)cc2)=N1,-0.106
8,COC(=O)[C@@]1(Cc2ccccc2)[C@H]2c3cc(C(=O)N(C)C)n(Cc4ccccn4)c3C[C@H]2CN1C(=O)c1ccccc1,1.92
9,Cc1ccccc1C(O)C1C=CC2C(=O)N(Cc3ccccc3)C(=O)C2N1n1cnnc1 (centres undefined),0.0712
10,CCOc1cc(C(O)C2C=CC3C(=O)NC(=O)C3N2Nc2ccccn2)ccc1O (centres undefined),0.384
11,CCOC(=O)C[C@H]1[C@H](OC(=O)c2ccccc2-c2ccccc2)[C@@H](NC(=O)c2ccccc2)c2cc(OCCCO)ccc2N1C(=O)Cc1ccc(OC)cc1,-0.026
12,COC(=O)C(CC#Cc1ccc2c(c1)[C@]1(C(=O)N2)[C@H](c2ccccc2OCCO)N2[C@H](c3ccccc3)[C@H](c3ccccc3)OC(=O)[C@H]2[C@@H]1C(=O)Nc1nc2ccccc2s1)C(=O)OC,0.973
13,C=CCC(OC(C)=O)[C@@H]1[C@@H](N(Cc2cccc3ccccc23)C(=O)c2ccc(C)cc2)c2cc(OCCCO)ccc2N1C(=O)c1ccc2ccccc2c1 (some centres undefined),-0.0236
14,O=C1NC(=O)C2C1C=CC(C(O)c1ccc3c(c1)OCO3)N2Nc1ccc(Cl)cc1Cl (centres undefined),1.43
15,CCC[C@@H]1C[C@@]1(CCC)[C@@H](NC(=O)c1ccco1)c1ccc(Cl)cc1,-0.177
16,CC(C)NC(=O)[C@@]1(Cc2ccccc2I)c2ccccc2C(=O)N(Cc2ccccc2C(F)(F)F)[C@H]1c1ccc(CO)cc1,0.503
17,CCOC(=O)C[C@H]1[C@H](OC(=O)c2ccc(C(=O)c3ccccc3)cc2)[C@@H](NC(=O)C2CCCCC2)c2cc(OCCCO)ccc2N1C(=O)Cc1ccc(OC)cc1,1.13
18,COc1ccc([Si](C)(C)[C@@H]2[C@@H](CC(=O)N3Cc4ccccc4C[C@H]3CO)O[C@]3(C(=O)N(Cc4cccc(N5CCCCC5=O)c4)c4ccccc43)[C@H]2C)cc1,0.836
19,COCC(=C=CC[C@@H](O)c1ccccc1OCCO)C[C@@H](O)c1ccccn1,-0.153
20,COCCCNC(=O)[C@]1(CCS(=O)(=O)c2ccccc2)N=C(c2ccc(OCCCO)cc2)O[C@@H]1c1ccccc1,1.62
21,COc1cccc(C[C@H]2C[C@@H](CO[Si](C(C)C)(C(C)C)C(C)C)N3C(=O)[C@]4(C(C)=O)O[C@]23[C@H]2C(=O)N(C)C(=O)[C@H]24)c1,0.293
22,CCCCC(=C=CC[C@H](O)c1cccc(OCCO)c1)C[C@H](O)COCc1ccccc1,-0.59
23,CC(C)CNC(=O)[C@@]1(C)c2ccccc2C(=O)N(Cc2ccccc2)[C@H]1c1ccc(CO)cc1,-1.21
24,O=C1N(Cc2ccccc2)c2ccccc2[C@H]2OC(c3ccc(OCCCO)cc3)=N[C@@]12CCS(=O)(=O)c1ccccc1,1.76
25,COc1ccc([Si](C)(C)[C@H]2[C@H](CCn3cc(CCO)nn3)O[C@@]3(C(=O)N(Cc4cccc(N5C(=O)c6cccc7cccc5c67)c4)c4ccccc43)[C@@H]2C)cc1,0.35
26,COCCOC(=O)N1C(=O)[C@@]2(c3cc(C#CCC(C(=O)OC)C(=O)OC)ccc31)[C@H](c1ccc(OCCO)cc1)N1[C@H](c3ccccc3)[C@H](c3ccccc3)OC(=O)[C@H]1[C@@H]2C(N)=O,1.61
27,[N-]=[N+]=NCc1ccccc1C[C@]1(C(=O)NCCN2CCOCC2)COC(c2ccc(OCCCO)cc2)=N1,0.74
28,O=C(NCc1ccccc1)[C@]1(Cc2ccccc2)N=C(c2ccc(OCCCO)cc2)O[C@@H]1c1ccccc1,2.01
29,CN(C)C(=O)[C@]1(Cc2ccccc2N=[N+]=[N-])N=C(c2ccc(OCCCO)cc2)O[C@@H]1c1ccccc1CN=[N+]=[N-],0.668
